# Out of some 69,000 compounds screened, about 8,600 (12%) showed an effect of 50% or more. The sample holds strong results, similar compounds and a random draw of the others, so the mix is not that of the screen.
# Tested on: Plasmodium berghei
# Experiment: Screen against P. berghei liver stage (PbLuc), transformed with Luciferase, at 10uM
# Assay type: functional, HepG2
# Conditions: tested at 10 uM
row,SMILES,INHIBITION [%]
1,Cc1ccc(NC2CCN(C(=O)Cn3nc(C)cc3C)CC2)nn1,3.81
2,CC(CO)CN(Cc1ccccc1)Cc1c[nH]cn1 (centres undefined),9.55
3,O=C(c1cc(=O)c(OCc2ccccc2)co1)N1CCSCC1,21.5
4,O=C(NCc1cccnc1N1CCCC(O)C1)c1ccc2[nH]nnc2c1 (centres undefined),18.6
5,COc1ccc(C(=O)N2CCOCC2c2[nH]ncc2C)cc1F (centres undefined),3.75
6,Cn1cc(CN2CCCN(C(=O)c3cn4ccccc4n3)CC2)cn1,56.6
7,CS(=O)(=O)N1CCCC(Cc2ccnc3ccncc23)CC1 (centres undefined),19.6
8,COc1ncccc1NC(=O)N(Cc1ccc(C(N)=O)cc1)C1CC1,-35.7
9,O=C(CC1CCCCC1)N1CCOCC1CO (centres undefined),-40
10,CC1c2ncc(Cn3cncn3)n2CCN1C(=O)N(C)C (centres undefined),49
11,CCN(CC)C(=O)N1CCN(C2=NCC(C)S2)CC1 (centres undefined),65.7
12,O=C(c1cnn[nH]1)N1CCCC1c1nc2cc(F)ccc2[nH]1 (centres undefined),11.8
13,CC(=O)N1CCC2(CCN(C(=O)c3ccc(Cl)c(C(F)(F)F)c3)CC2)C1,51.2
14,Cn1c(=O)n(C)c2nc(Cl)c(CC(=O)c3ccc(F)cc3)n2c1=O,48.3
15,CCN(CC)S(=O)(=O)c1ccc2c(c1)N(Cc1cccnc1)C(=O)CS2,-3.5
16,O=C(CS(=O)(=O)c1ccccn1)NC1CCCc2ccccc21 (centres undefined),-17.8
17,COc1ccccc1C(=O)N1CCN(C(=O)Cc2ccccn2)CC1,-36.1
18,Cc1cccc(C(=O)N2CCCC(Cc3cncc4ccccc34)C2)n1 (centres undefined),-22.6
19,COc1ccc(C2CCCCCN2S(C)(=O)=O)cc1 (centres undefined),27.4
20,CNC(=O)C1CN(c2cc(C)ncn2)CCN1Cc1ccccc1 (centres undefined),-42
21,COCCN1CCOCC12CCN(C(=O)c1c[nH]c3ccccc13)CC2,57.9
22,CC(=O)N1CCN(Cc2cccc3c2sc2ccccc23)CC(O)C1 (centres undefined),84.6
23,CC(C)C(=O)N1CCCC(Cc2ccccn2)C1 (centres undefined),25

row,SMILES,INHIBITION [%]
1,CN1CC(=O)N(c2ccccc2)CC12CCN(CC1CC1)C2 (centres undefined),48.9
2,COCc1cn(CC2CCN(Cc3c(C)[nH]c4ccccc34)CC2)nn1,15.8
3,N#Cc1ccc(CN2CCCN(CCCn3cncn3)CC2)cc1,56.5
4,COc1ccc(CC2CCCN2CCCC#N)cc1 (centres undefined),35.9
5,Cc1ccc2oc(SCC(N)=O)nc2n1,18.4
6,Cc1cc(C(=O)NCC(C)N2CCc3ccccc32)no1 (centres undefined),21.8
7,CN(C)CCn1c(=O)n(C)c(=O)c2ccccc21,-40.3
8,OCCN(Cc1ccncc1)CC1(c2ccc(Cl)cc2)CC1,46.2
9,COc1cc(CNCCc2nc(C)cs2)cc2c1OCCO2,31
10,Cc1nccn1-c1ccc(=O)n(CCNC(=O)c2cccs2)n1,18.7
11,COC(=O)c1ccc(NC(=O)CCc2ccncc2)c(C)c1,50.1
12,CN1C[C@H](COCC2CC2)[C@H]2CCN(Cc3ccco3)CC[C@H]2C1=O,33.4
13,CNC(=O)C1=NOC2(CCN(Cc3nccs3)C2)C1 (centres undefined),54.4
14,CN(C)c1cc(CC(NC(=O)C2CC2)c2ccccc2)nc(C2CC2)n1 (centres undefined),37.1
15,O=C(CNCCn1cccn1)NCC1(c2ccccc2)CCOCC1,25.4
16,CN(C)C(=O)Cn1c2c(ccc1=O)CC(NCc1ccoc1)CC2 (centres undefined),8.31
17,COCCN1CCCc2sc(C(=O)NCC3CCCO3)nc21 (centres undefined),-50.8
18,O=C(NCCc1nncn1C1CC1)c1cnn(Cc2ccccc2)c1,4.13
19,CC(=O)c1cc(Br)cc(F)c1OCC(=O)NC1CC1,-3.72
20,Cn1cc([C@@H]2CN(S(=O)(=O)c3ccccc3F)C[C@H]2N)c2ccncc21,18
21,O=C(NC1CC1)N1CCc2ncc(CN3CCOCC3)n2CC1,15.9
22,Cc1nc(-c2ccncc2)ncc1C(C)NC(=O)C1=NN(C)C(=O)CC1 (centres undefined),-9.29
23,O=C(NCCC1CN(Cc2c[nH]cn2)CCO1)Nc1ccccc1 (centres undefined),1.79

row,SMILES,INHIBITION [%]
1,O=c1[nH]nc2c(S(=O)(=O)N3CCN(c4ccc(F)cc4)CC3)cccn12,39.5
2,COc1ccc(Cl)cc1-n1cnc(CCNC(C)=O)c1,71.5
3,CN(C)CC(=O)N1CCOCC(Cc2ccccn2)C1 (centres undefined),-20.6
4,Cc1cnn(CC2CCCN2Cc2nccn2C)c1 (centres undefined),41.2
5,Cn1cc(CN2CC[C@@H]3[C@H]2CCC(=O)N3c2ccccc2)cn1,-46.8
6,c1cc(-c2nnc(C3(c4ccc5c(c4)OCO5)CCOCC3)o2)ccn1,40.7
7,COC1CCCN(C(=O)NCCCF)C1 (centres undefined),55.5
8,COC(=O)N1C[C@@H]2CC[C@H]1CN(Cc1cscn1)C2,-14.8
9,CCS(=O)(=O)NCc1cc(Br)c(OC)c(OC)c1,51.3
10,Cc1cnn(CC2CCCCN2C(=O)c2ccc3nncn3c2)c1 (centres undefined),35.9
11,Cc1cnn(CC2CCCN2Cc2cc(C)no2)c1 (centres undefined),22.265
12,CCOc1cccc(C(=O)NCCC(=O)NCc2ccncc2)c1,-5.78
13,COC(=O)CCC(=O)NCc1cccnc1N1CCc2ccccc2C1,-13.1
14,NC(=O)C1CCN(C(=O)c2cccn2Cc2cccs2)C1 (centres undefined),11.6
15,CCSCc1cccc(NC2CCN(C)C2=O)c1 (centres undefined),52.5
16,CCC(NC(=O)C1CCN(C(=O)C2CC2)CC1)c1cn2cccnc2n1 (centres undefined),22.9
17,O=S1(=O)c2ccccc2OCC2(CCN(CCO)CC2)CN1CC1CC1,-8.94
18,c1ccc(COC[C@@H]2CCC[C@@]23CNCCO3)nc1,72
19,CCCc1noc(CN2CCC(NC(=O)c3ccc(C)s3)CC2)n1,25
20,Cc1ccc(CN2CCO[C@@H]3C[C@@H](C(=O)NC(C)C)C[C@H]32)o1,-26.5
21,Cc1nn(C)c(C)c1CC(=O)NCc1ccnc(OC2CCCC2)c1,25.3
22,Cc1ccc(C2(O)CCN(C(=O)CCn3ccc(=O)[nH]c3=O)CC2)nc1,82
23,CCn1c(NCC2CCCO2)nc2c(C)nn(C)c2c1=O (centres undefined),25.8

# From ChEMBL document CHEMBL4513216, “Probing the Open Global Health Chemical Diversity Library for Multistage-Active Starting Points for Next-Generation Antimalarials” (ACS Infect Dis, 2020)
